Active and inactive are the calls of the source. The call rests on the fitted dose curve; in most records, active means well fitted curve in the direction sought with a large enough effect in the repeat runs; inconclusive means weak or mixed curves; inactive means flat fitted curve, though single readings scatter.
Assay: qHTS assay to test for compound auto fluorescence at 460 nm (blue) in HEK293 cells (AID 720678)
Details: blue autofluorescence 405/460 nm; series mostly up to 91.3 µM
Description: National Center for Advancing Translational Sciences [NCATS]
NIH Chemical Genomics Center [NCGC]
U.S. Environmental Protection Agency [EPA]
National Institutes of Environmental Health Sciences [NIEHS]
National Toxicology Program [NTP]
U.S. Food and Drug Administration [FDA]
Compound auto fluorescence often interferes with screening of the compound library against various biological targets and signaling pathways. Some of these compounds may have fluorophoric properties. Such properties may interfere with the assay outputs resulting in false positives and/or negatives. To decrease such complications and ensure the compound activities are relevant in terms of biological response, the Tox21 10K compound library was screened for auto fluorescence.
From the fluorophores used as reporter signals in our screening assays, the auto fluorescence equivalencies of compounds against three fluorophores have been evaluated: Triamterene, Fluorescein and Rose Bengal sodium for blue, green and red fluorescence, respectively. The fluorescence intensities were measured using Excitation/Emission wavelengths at 405/460nm, 485/535nm and 540/590nm for blue, green and red labels, respectively. This assay includes the blue fluorescence data.
Tox21 Assay Protocol Summary:
2,000 HEK293 cells in 5 uL of culture medium containing 10% dialyzed FBS per well were dispensed into black wall/clear bottom 1536-well plates using a Multidrop Combi Dispenser (Thermo Scientific). The assay plates were incubated for 4-5 hr at 37C to allow cell attachment to the well bottom, followed by the transfer of 23 nL compound or DMSO vehicle by a pintool work station (Kalypsys, San Diego, CA). After the assay plates were incubated overnight at 37C and 5% CO2, fluorescence intensities in the assay plates were measured by an Envision (PerkinElmer, Shelton, CT) plate reader using three labels for measuring blue, green and red fluorescence at […] 460, 535 and 590nm respectively.
With `CNP(=O)(OC)Oc1ccc(C(C)(C)C)cc1Cl` (stereo not given) the outcome was “inactive”.
For `CCCCNP(N)(N)=S`, the outcome was “inactive”.
In the case of `CC1(C)[C@H](C=C(Cl)Cl)[C@@H]1C(=O)O[C@@H](C#N)c1cccc(Oc2ccccc2)c1`, the outcome is reported as “inactive”.
For `CCOC(=O)CBr`, the outcome was “inactive”.
For `O=S1(=O)OC(c2cc(Br)c(O)c(Br)c2)(c2cc(Br)c(O)c(Br)c2)c2ccccc21`, the outcome was “inactive”.
In the case of `CC(=O)c1cc2c(cc1C)C(C)(C)C(C)CC2(C)C` (stereo not given), the outcome is reported as “inactive”.
With `CC(C)(Cl)[N+](=O)[O-]` the outcome was “inactive”.
For `CCCC(Cn1cncn1)c1ccc(Cl)cc1Cl` (stereo not given), the outcome was “inactive”.
With `ClC=C(Cl)Cl` the outcome was “inactive”.
For `CC(O)(CS(=O)(=O)c1ccc(F)cc1)C(=O)Nc1ccc(C#N)c(C(F)(F)F)c1` (stereo not given), the outcome was “inactive”.
For `Brc1ccc(Oc2ccccc2)cc1`, the outcome was “inactive”.
With `CCOS(C)(=O)=O` the outcome was “inactive”.
With `CC(C)(CCl)C(=O)Cl` the outcome was “inactive”.
With `O=NN1CCCCCC1` the outcome was “inactive”.
For `CCCCC(CC)COP(=O)(Oc1ccccc1)Oc1ccccc1` (stereo not given), the outcome was “inactive”.
In the case of `C=CC[C@]1(O)CC[C@H]2[C@@H]3CCC4=CC(=O)CCC4=C3C=C[C@@]21C`, the outcome is reported as “inactive”.
With `O=C(O)C(F)(F)C(F)(F)C(F)(F)C(F)(F)C(F)(F)C(F)(F)C(F)(F)C(F)(F)C(F)(F)C(F)(F)F` the outcome was “inactive”.
For `Cc1ccccc1C(=O)Nc1cccc(OC(C)C)c1`, the outcome was “inactive”.
For `O=[Se]=O`, the outcome was “inactive”.
For `Clc1cc(Cl)c(Cl)c(Cl)c1`, the outcome was “inactive”.
With `CCC(COC(=O)c1cc(OC)c(OC)c(OC)c1)(c1ccccc1)N(C)C` (stereo not given) the outcome was “inactive”.
In the case of `IC(I)=C(I)I`, the outcome is reported as “inactive”.
For `C=CC(=O)OC(C)(C)C`, the outcome was “inactive”.
With `[O-][Cl+]O` the outcome was “inactive”.
In the case of `COC(=O)C(C)N(C(=O)Cc1ccccc1)c1c(C)cccc1C` (stereo not given), the outcome is reported as “inactive”.
In the case of `c1ccoc1`, the outcome is reported as “inactive”.
With `O=C(CCl)c1ccc(Cl)cc1Cl` the outcome was “inactive”.
For `CCOC(=O)C(Cl)C(C)=O` (stereo not given), the outcome was “inactive”.
For `O=C1NCN(c2ccccc2)C12CCN(CCCOc1ccc(F)cc1)CC2`, the outcome was “inactive”.
In the case of `C=C(C#N)CCC#N`, the outcome is reported as “inactive”.
For `C=CC(C)=O`, the outcome was “inactive”.
With `Cl/C=C\Cl` the outcome was “inactive”.
For `CCCC(=O)Cl`, the outcome was “inactive”.
In the case of `c1ccc(C2CC2)c(OCC2=NCCN2)c1`, the outcome is reported as “inactive”.
In the case of `O=[N+]([O-])c1ccc(F)c([N+](=O)[O-])c1`, the outcome is reported as “inactive”.
In the case of `CN1[C@@H]2CC[C@H]1CC(OC(=O)c1cc(Cl)cc(Cl)c1)C2` (stereo not given in full), the outcome is reported as “inactive”.
For `NNC(=O)c1cccnc1`, the outcome was “inactive”.
In the case of `NC(=O)C(Cl)(Cl)Cl`, the outcome is reported as “inactive”.
For `CCOC(=O)COc1cc(-c2nn(C)c(OC(F)F)c2Cl)c(F)cc1Cl`, the outcome was “inactive”.
For `CN1C(=O)C(O)N=C(c2ccccc2)c2cc(Cl)ccc21` (stereo not given), the outcome was “inactive”.
